Read-outs that look alike come from different tables or passages of the source.
Assays:
AAK1 = test system: AAK1; parameters: species or system human, MV4-11 + K-562 + COLO205 + SK-N-BE2 + OVCAR-8; conditions: read-out: apparent Kd, n = 1
BMP2K = test system: BMP2K; parameters: species or system human, MV4-11 + K-562 + COLO205 + SK-N-BE2 + OVCAR-8; conditions: read-out: apparent Kd, n = 1
CSNK2A1;CSNK2A3 = test system: CSNK2A1;CSNK2A3; parameters: species or system human, MV4-11 + K-562 + COLO205 + SK-N-BE2 + OVCAR-8; conditions: read-out: apparent Kd, compound concentrations: 100 nM and 1000 nM (sheet 'Samples'), n = 1
CSNK2A2 = test system: CSNK2A2; parameters: species or system human, MV4-11 + K-562 + COLO205 + SK-N-BE2 + OVCAR-8; conditions: read-out: apparent Kd, compound concentrations: 100 nM and 1000 nM (sheet 'Samples'), n = 1
FLT4 = test system: FLT4; parameters: species or system human, MV4-11 + K-562 + COLO205 + SK-N-BE2 + OVCAR-8; conditions: read-out: apparent Kd, n = 1
GAK = test system: GAK; parameters: species or system human, MV4-11 + K-562 + COLO205 + SK-N-BE2 + OVCAR-8; conditions: read-out: apparent Kd, n = 1
GSK3A = test system: GSK3A; parameters: species or system human, MV4-11 + K-562 + COLO205 + SK-N-BE2 + OVCAR-8; conditions: read-out: apparent Kd, n = 1
GSK3B = test system: GSK3B; parameters: species or system human, MV4-11 + K-562 + COLO205 + SK-N-BE2 + OVCAR-8; conditions: read-out: apparent Kd, n = 1
MELK = test system: MELK; parameters: species or system human, MV4-11 + K-562 + COLO205 + SK-N-BE2 + OVCAR-8; conditions: read-out: apparent Kd, n = 1
NUAK1 = test system: NUAK1; parameters: species or system human, MV4-11 + K-562 + COLO205 + SK-N-BE2 + OVCAR-8; conditions: read-out: apparent Kd, n = 1
PAK4 = test system: PAK4; parameters: species or system human, MV4-11 + K-562 + COLO205 + SK-N-BE2 + OVCAR-8; conditions: read-out: apparent Kd, n = 1
PKN1 = test system: PKN1; parameters: species or system human, MV4-11 + K-562 + COLO205 + SK-N-BE2 + OVCAR-8; conditions: read-out: apparent Kd, n = 1
PKN3 = test system: PKN3; parameters: species or system human, MV4-11 + K-562 + COLO205 + SK-N-BE2 + OVCAR-8; conditions: read-out: apparent Kd, n = 1
PRKAG1 = test system: PRKAG1; parameters: species or system human, MV4-11 + K-562 + COLO205 + SK-N-BE2 + OVCAR-8; conditions: read-out: apparent Kd, n = 1
Q6ZSR9 = Q6ZSR9 (human, UniProt Q6ZSR9); parameters: species or system MV4-11 + K-562 + COLO205 + SK-N-BE2 + OVCAR-8; conditions: read-out: apparent Kd, n = 1
Q6ZSR9, sequence (Q6ZSR9 whole entry, looked up): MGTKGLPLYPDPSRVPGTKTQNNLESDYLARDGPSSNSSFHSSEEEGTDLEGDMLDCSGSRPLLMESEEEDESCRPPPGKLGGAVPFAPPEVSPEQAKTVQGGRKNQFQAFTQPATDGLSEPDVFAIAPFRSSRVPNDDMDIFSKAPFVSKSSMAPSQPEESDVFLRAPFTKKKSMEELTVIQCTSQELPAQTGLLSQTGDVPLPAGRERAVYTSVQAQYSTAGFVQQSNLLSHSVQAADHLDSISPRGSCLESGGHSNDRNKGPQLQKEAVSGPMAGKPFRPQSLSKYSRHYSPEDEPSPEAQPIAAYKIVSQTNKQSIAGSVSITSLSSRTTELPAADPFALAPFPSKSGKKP

RET = test system: RET; parameters: species or system human, MV4-11 + K-562 + COLO205 + SK-N-BE2 + OVCAR-8; conditions: read-out: apparent Kd, n = 1
SIK2 = test system: SIK2; parameters: species or system human, MV4-11 + K-562 + COLO205 + SK-N-BE2 + OVCAR-8; conditions: read-out: apparent Kd; compound concentrations: 100 nM and 1000 nM (sheet 'Samples'), CATDS: 1.8714442667333402E-2; n = 1
CLK1 = test system: CLK1; parameters: species or system human, MV4-11 + K-562 + COLO205 + SK-N-BE2 + OVCAR-8; conditions: read-out: apparent Kd; compound concentrations: 100 nM and 1000 nM (sheet 'Samples'), CATDS: 0.227495449578137; n = 1
CLK4 = test system: CLK4; parameters: species or system human, MV4-11 + K-562 + COLO205 + SK-N-BE2 + OVCAR-8; conditions: read-out: apparent Kd; compound concentrations: 100 nM and 1000 nM (sheet 'Samples'), CATDS: 0.59916054369274396; n = 1
[1] = compound concentrations:100 nM and 1000 nM (sheet 'Samples')

## O=C(O)C(F)(F)F.O=C(O)C(F)(F)F.O=c1[nH]ccc2nc(N[C@@H]3CCCNC3)nc(Nc3ccc(S(=O)(=O)N4CCOCC4)cc3)c12.O=c1[nH]ccc2nc(N[C@@H]3CCCNC3)nc(Nc3ccc(S(=O)(=O)N4CCOCC4)cc3)c12 [GSK2177277A]
AAK1; compound concentrations: 100 nM and 1000 nM (sheet 'Samples'), CATDS: 1.8142496176493599E-2
  potency estimated from few doses: 64.1 nM
BMP2K; compound concentrations: 100 nM and 1000 nM (sheet 'Samples'), CATDS: 3.1293832570600401E-2
  potency estimated from few doses: 23.6 nM
CSNK2A1;CSNK2A3; CATDS: 9.7881749935300605E-3
  potency estimated from few doses: 292 nM
CSNK2A2; CATDS: 1.40967137709553E-2
  potency estimated from few doses: 111 nM
FLT4; compound concentrations: 100 nM and 1000 nM (sheet 'Samples'), CATDS: 8.0407033957096193E-3
  potency estimated from few doses: 563 nM
GAK; compound concentrations: 100 nM and 1000 nM (sheet 'Samples'), CATDS: 7.9677595893025404E-3
  potency estimated from few doses: 583 nM
GSK3A; compound concentrations: 100 nM and 1000 nM (sheet 'Samples'), CATDS: 2.6961640495366201E-2
  potency estimated from few doses: 30.4 nM
GSK3B; compound concentrations: 100 nM and 1000 nM (sheet 'Samples'), CATDS: 2.05762593754709E-2
  potency estimated from few doses: 49.8 nM
MELK; compound concentrations: 100 nM and 1000 nM (sheet 'Samples'), CATDS: 1.3446305906565099E-2
  potency estimated from few doses: 125 nM
NUAK1; compound concentrations: 100 nM and 1000 nM (sheet 'Samples'), CATDS: 0.191214314920645
  potency estimated from few doses: 2.02 nM
PAK4; compound concentrations: 100 nM and 1000 nM (sheet 'Samples'), CATDS: 1.6910585220633E-2
  potency estimated from few doses: 74.2 nM
PKN1; compound concentrations: 100 nM and 1000 nM (sheet 'Samples'), CATDS: 1.2984656701456401E-2
  potency estimated from few doses: 136 nM
PKN3; compound concentrations: 100 nM and 1000 nM (sheet 'Samples'), CATDS: 6.8634871166861197E-3
  potency estimated from few doses: 1090 nM
PRKAG1; compound concentrations: 100 nM and 1000 nM (sheet 'Samples'), CATDS: 1.7529215817932601E-2
  potency estimated from few doses: 68.8 nM
Q6ZSR9; compound concentrations: 100 nM and 1000 nM (sheet 'Samples'), CATDS: 1.64498976329738E-2
  potency estimated from few doses: 78.7 nM
RET; compound concentrations: 100 nM and 1000 nM (sheet 'Samples'), CATDS: 2.8395704553292499E-2
  potency estimated from few doses: 27.8 nM
SIK2
  potency estimated from few doses: 60.1 nM

## CCn1c(-c2nonc2N)nc2c(C#CC(C)(C)O)nc(O[C@@H](CN)c3ccccc3)cc21.O=C(O)C(F)(F)F [GSK1007102B]
AAK1; [1]
  potency estimated from few doses: 67.3 nM
BMP2K; [1]
  potency estimated from few doses: 355 nM
GSK3A; [1]
  potency estimated from few doses: 46.1 nM
GSK3B; [1]
  potency estimated from few doses: 40.5 nM
MELK; [1]
  potency estimated from few doses: 1040 nM
PAK4; [1]
  potency estimated from few doses: 39.8 nM
PKN1; [1]
  potency estimated from few doses: 37.6 nM
PKN3; [1]
  potency estimated from few doses: 2.06 nM
PRKAG1; [1]
  potency estimated from few doses: 765 nM
Q6ZSR9; [1]
  potency estimated from few doses: 111 nM
RET; [1]
  potency estimated from few doses: 1250 nM

## FC(F)(F)c1ccc(-c2ncn(CCCN3CCOCC3)c2-c2ccncc2)cc1 [SB-217780]
AAK1; compound concentrations: 100 nM and 1000 nM (sheet 'Samples'), CATDS: 0.194449602003399
  potency estimated from few doses: 1890 nM

## COc1ccc(-c2cc3c(N)ncnc3o2)cc1 [GW642138X]
AAK1; compound concentrations: 100 nM and 1000 nM (sheet 'Samples'), CATDS: 9.3740609603759906E-2
  potency estimated from few doses: 2100 nM

## NCC(NC(=O)c1cc(-c2cn[nH]c2)c(-c2ccnc3[nH]ccc23)s1)c1ccccc1.NCC(NC(=O)c1cc(-c2cn[nH]c2)c(-c2ccnc3[nH]ccc23)s1)c1ccccc1.O=C(O)C(F)(F)F.O=C(O)C(F)(F)F (centres unmarked) [GSK1325775A]
AAK1; compound concentrations: 100 nM and 1000 nM (sheet 'Samples'), CATDS: 3.6567153264384103E-2
  potency estimated from few doses: 1070 nM
BMP2K; compound concentrations: 100 nM and 1000 nM (sheet 'Samples'), CATDS: 3.9732447761342798E-2
  potency estimated from few doses: 847 nM
PKN1; compound concentrations: 100 nM and 1000 nM (sheet 'Samples'), CATDS: 2.9340466494355399E-2
  potency estimated from few doses: 2310 nM
Q6ZSR9; compound concentrations: 100 nM and 1000 nM (sheet 'Samples'), CATDS: 4.0068531071680201E-2
  potency estimated from few doses: 829 nM

## O=C1N=C(NCc2cccs2)O/C1=C\c1ccc2ncccc2c1 [RO4624208-000]
AAK1; compound concentrations: 100 nM and 1000 nM (sheet 'Samples'), CATDS: 0.10731748351682301
  potency estimated from few doses: 135 nM
BMP2K; compound concentrations: 100 nM and 1000 nM (sheet 'Samples'), CATDS: 4.6084247955460698E-2
  potency estimated from few doses: 1920 nM
CLK1
  potency estimated from few doses: 23.7 nM
CLK4
  potency estimated from few doses: 4.27 nM
CSNK2A1;CSNK2A3; CATDS: 6.2614032961525998E-2
  potency estimated from few doses: 629 nM
CSNK2A2; CATDS: 6.3902524713508005E-2
  potency estimated from few doses: 590 nM
Q6ZSR9; compound concentrations: 100 nM and 1000 nM (sheet 'Samples'), CATDS: 0.11947964791327
  potency estimated from few doses: 103 nM

## CN(C)CCNC(=O)Nc1ccc(N(C)c2ccnc(Nc3ccc(CS(C)(=O)=O)cc3)n2)cc1.Cl [GW830900A]
AAK1; [1]
  potency estimated from few doses: 820 nM
BMP2K; [1]
  potency estimated from few doses: 1220 nM
FLT4; [1]
  potency estimated from few doses: 1240 nM
GAK; [1]
  potency estimated from few doses: 1450 nM
NUAK1; [1]
  potency estimated from few doses: 1750 nM
Q6ZSR9; [1]
  potency estimated from few doses: 939 nM
